# Test results: paper PMC7862700, “An all-to-all approach to the identification of sequence-specific readers for epigenetic DNA modifications on cytosine”
# Legend:
# Experiment in all cases: DAPPL (digital affinity profiling via proximity ligation, sequencing); 10 mM Tris-HCl pH 7.5, 50 mM NaCl, 1 mM DTT, 4% glycerol, room temperature, 30 min; GST-TFs on glutathione beads, 16-mer random dsDNA library, 0.1% formaldehyde crosslink after washing; high values mean tight binding
# Settings in all cases: protein: recombinant; tags: N-terminal GST; dsDNA, one strand shown
# FLI1 = target: T1, FLI1 (Homo sapiens, UniProt Q01543 1-452)
# T1 sequence: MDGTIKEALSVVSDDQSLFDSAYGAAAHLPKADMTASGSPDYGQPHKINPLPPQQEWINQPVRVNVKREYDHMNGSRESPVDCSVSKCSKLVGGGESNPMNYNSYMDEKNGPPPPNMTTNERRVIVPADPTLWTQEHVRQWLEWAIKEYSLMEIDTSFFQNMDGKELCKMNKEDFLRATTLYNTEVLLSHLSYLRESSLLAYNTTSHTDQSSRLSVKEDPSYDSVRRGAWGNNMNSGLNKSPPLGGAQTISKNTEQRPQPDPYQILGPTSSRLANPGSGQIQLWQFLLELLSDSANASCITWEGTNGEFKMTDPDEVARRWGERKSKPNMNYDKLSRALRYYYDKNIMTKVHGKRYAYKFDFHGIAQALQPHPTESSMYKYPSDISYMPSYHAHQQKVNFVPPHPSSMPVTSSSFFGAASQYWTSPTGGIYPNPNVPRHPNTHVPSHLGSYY
# Summary of the method: (§1)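 Human transcription factors carrying a GST fusion were produced in yeast, bound to glutathione beads, tagged with DNA barcodes and pooled together with a tag-only sample. Each pool was held with 200 nmole of a random double-stranded 16-mer DNA library in Tris/NaCl/DTT/glycerol buffer for 30 min at room temperature, then washed, crosslinked in 0.1% formaldehyde, proximity-ligated with BsaI/T4 ligase (1 h, 37 °C), PCR-amplified and sequenced on an Illumina NextSeq500. Binding signal is the read frequency of each hexamer for a given factor divided by its frequency in the tag-only sample.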
# ELK1 = target: T2, ELK1 (Homo sapiens, UniProt P19419 1-428)
# T2 sequence: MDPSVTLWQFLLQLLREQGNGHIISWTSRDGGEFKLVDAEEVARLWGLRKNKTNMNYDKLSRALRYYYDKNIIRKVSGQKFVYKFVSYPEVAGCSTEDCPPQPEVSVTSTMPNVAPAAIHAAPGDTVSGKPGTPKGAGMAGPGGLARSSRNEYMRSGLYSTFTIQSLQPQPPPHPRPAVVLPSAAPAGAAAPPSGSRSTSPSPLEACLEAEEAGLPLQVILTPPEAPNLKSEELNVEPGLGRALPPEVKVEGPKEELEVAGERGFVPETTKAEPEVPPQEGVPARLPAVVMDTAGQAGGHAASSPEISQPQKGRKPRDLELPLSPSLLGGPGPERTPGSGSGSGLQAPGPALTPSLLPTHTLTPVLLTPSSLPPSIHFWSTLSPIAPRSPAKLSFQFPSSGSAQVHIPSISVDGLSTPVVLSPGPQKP
# Summary of the method: as §1
# GABPA = target: T3, GABPA (Homo sapiens, UniProt Q06546 1-454)
# T3 sequence: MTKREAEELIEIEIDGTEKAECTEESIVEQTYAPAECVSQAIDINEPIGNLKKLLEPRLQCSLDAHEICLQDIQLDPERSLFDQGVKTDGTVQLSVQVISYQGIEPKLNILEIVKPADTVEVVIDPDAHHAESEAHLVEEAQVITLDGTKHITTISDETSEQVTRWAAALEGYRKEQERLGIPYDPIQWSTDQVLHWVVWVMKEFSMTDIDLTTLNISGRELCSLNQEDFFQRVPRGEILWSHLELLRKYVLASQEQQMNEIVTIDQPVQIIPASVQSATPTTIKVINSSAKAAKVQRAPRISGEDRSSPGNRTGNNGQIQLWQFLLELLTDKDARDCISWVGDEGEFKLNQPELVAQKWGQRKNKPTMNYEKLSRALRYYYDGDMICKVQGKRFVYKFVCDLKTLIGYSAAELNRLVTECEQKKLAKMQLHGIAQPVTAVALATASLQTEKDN
# Summary of the method: as §1
# ELF1 = ELF1 (Homo sapiens, UniProt P32519 1-619)
# Sequence of ELF1 (P32519 whole entry): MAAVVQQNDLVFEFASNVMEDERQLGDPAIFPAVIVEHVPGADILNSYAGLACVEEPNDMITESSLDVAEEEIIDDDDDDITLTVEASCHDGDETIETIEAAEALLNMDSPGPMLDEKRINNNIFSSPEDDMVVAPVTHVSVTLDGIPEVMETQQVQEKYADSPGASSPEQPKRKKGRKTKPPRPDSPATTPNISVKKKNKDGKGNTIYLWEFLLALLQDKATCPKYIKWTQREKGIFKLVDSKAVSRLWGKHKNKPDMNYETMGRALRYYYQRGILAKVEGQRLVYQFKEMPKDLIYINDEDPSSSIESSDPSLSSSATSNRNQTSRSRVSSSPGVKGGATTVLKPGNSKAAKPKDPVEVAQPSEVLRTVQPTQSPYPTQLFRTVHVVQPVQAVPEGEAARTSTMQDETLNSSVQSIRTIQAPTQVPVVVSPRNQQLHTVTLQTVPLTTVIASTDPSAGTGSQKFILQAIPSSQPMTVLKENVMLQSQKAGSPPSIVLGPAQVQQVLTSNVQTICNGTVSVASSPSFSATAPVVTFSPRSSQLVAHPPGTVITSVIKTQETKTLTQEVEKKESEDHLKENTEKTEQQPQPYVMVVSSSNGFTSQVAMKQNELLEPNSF
# Summary of the method: as §1
# EHF = target: T4, EHF (Homo sapiens, UniProt Q9NZC4 1-300)
# T4 sequence: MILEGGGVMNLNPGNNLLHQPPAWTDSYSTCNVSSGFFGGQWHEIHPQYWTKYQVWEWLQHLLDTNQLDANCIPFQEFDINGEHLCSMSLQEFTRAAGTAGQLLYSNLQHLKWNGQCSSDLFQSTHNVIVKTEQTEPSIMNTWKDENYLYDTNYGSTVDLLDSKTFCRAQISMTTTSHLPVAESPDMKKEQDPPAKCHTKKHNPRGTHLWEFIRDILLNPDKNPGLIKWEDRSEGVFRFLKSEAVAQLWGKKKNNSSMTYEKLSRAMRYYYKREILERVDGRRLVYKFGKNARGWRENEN
# Summary of the method: as §1
# ELK3 = target: T5, ELK3 (Homo sapiens, UniProt P41970 1-407)
# T5 sequence: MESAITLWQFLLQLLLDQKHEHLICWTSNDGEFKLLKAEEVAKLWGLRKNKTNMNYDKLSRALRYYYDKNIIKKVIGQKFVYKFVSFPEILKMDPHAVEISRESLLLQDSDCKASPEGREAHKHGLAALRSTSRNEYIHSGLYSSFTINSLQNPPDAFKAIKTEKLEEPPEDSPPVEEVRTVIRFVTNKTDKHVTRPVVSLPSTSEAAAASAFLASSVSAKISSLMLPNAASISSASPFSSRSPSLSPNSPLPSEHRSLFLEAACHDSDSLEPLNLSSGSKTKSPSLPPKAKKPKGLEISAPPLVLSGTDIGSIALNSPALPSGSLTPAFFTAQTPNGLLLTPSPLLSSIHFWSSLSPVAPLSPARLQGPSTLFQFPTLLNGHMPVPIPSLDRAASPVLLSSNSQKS
# Summary of the method: as §1
# FEV = target: T6, FEV (Homo sapiens, UniProt Q99581 1-238)
# T6 sequence: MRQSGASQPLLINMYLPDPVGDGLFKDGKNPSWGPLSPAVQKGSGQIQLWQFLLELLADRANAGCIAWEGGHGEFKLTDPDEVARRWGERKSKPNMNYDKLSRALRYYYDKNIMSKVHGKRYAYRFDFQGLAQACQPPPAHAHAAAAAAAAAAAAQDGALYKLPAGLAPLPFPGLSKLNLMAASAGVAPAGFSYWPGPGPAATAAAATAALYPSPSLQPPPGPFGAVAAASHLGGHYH
# Summary of the method: as §1
# ELF4 = ELF4 (Homo sapiens, UniProt Q99607 1-663)
# Sequence of ELF4 (Q99607 whole entry): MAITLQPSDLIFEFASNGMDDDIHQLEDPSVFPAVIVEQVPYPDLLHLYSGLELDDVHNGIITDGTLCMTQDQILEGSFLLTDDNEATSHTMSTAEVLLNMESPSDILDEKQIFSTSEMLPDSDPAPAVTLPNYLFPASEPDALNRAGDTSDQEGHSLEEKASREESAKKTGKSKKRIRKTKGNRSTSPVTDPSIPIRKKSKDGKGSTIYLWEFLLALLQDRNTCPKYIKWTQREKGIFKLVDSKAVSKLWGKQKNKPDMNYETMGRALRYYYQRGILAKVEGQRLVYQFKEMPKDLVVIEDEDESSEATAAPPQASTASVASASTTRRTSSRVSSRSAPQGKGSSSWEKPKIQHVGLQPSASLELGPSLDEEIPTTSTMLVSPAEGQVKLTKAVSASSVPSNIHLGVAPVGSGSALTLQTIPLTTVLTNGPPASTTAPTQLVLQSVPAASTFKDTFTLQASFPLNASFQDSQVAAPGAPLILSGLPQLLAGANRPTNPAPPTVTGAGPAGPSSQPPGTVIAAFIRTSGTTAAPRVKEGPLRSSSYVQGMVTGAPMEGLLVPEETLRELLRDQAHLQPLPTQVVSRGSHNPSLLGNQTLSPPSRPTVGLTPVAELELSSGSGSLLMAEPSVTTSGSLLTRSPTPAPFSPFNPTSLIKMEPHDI
# Summary of the method: as §1
# ELK4 = target: T7, ELK4 (Homo sapiens, UniProt P28324-2 1-405)
# T7 sequence: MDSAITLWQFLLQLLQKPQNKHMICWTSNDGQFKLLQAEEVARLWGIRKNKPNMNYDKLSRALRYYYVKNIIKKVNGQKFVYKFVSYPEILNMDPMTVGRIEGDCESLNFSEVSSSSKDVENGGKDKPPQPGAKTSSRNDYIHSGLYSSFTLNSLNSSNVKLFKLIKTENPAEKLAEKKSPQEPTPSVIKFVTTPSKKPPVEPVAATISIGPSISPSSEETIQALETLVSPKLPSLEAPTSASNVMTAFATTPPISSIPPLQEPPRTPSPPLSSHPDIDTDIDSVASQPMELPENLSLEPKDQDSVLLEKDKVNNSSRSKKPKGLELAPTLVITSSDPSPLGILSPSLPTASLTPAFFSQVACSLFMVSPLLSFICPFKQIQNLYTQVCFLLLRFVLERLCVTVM
# Summary of the method: as §1
# ERF = target: T8, ERF (Homo sapiens, UniProt P50548 1-548)
# T8 sequence: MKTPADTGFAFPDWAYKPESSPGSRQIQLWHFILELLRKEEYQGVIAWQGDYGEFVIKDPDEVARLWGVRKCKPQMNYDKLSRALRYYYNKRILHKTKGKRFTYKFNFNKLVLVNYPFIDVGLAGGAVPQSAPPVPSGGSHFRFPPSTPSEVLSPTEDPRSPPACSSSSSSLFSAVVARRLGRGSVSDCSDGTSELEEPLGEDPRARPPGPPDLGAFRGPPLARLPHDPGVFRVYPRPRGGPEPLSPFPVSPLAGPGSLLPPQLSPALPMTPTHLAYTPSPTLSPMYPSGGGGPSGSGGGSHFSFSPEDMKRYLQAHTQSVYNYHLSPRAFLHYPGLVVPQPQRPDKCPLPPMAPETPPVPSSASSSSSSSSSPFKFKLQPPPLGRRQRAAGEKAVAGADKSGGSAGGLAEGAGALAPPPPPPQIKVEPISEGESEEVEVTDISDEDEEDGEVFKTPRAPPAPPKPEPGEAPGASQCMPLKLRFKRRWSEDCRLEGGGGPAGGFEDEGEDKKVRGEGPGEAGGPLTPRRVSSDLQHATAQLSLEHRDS
# Summary of the method: as §1
# ETV3L = target: T9, ETV3L (Homo sapiens, UniProt Q6ZN32 1-361)
# T9 sequence: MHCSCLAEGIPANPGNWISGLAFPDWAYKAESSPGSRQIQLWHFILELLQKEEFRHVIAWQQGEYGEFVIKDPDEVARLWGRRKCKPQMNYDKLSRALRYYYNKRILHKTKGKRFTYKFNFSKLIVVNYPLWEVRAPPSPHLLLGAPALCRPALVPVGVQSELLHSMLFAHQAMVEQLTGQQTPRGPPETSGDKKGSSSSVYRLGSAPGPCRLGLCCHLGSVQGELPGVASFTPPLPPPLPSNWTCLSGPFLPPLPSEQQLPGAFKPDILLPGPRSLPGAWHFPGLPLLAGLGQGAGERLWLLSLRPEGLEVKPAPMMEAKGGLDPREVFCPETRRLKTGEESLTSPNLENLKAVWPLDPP
# Summary of the method: as §1
# ETS2 = target: T10, ETS2 (Homo sapiens, UniProt P15036 1-469)
# T10 sequence: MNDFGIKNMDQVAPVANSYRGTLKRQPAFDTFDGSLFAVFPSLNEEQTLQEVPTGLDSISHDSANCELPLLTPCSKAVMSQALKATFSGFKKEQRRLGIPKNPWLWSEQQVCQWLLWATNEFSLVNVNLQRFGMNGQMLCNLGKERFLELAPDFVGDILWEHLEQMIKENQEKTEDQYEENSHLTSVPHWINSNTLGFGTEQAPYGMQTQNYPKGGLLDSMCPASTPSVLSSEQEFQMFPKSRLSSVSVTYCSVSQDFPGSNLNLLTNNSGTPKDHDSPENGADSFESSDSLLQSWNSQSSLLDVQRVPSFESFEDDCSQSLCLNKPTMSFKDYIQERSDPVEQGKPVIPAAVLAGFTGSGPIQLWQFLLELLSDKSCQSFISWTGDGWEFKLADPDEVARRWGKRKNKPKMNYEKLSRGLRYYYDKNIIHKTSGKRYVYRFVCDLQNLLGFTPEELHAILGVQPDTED
# Summary of the method: as §1
# ETV3 = target: T11, ETV3 (Homo sapiens, UniProt P41162-2 1-143)
# T11 sequence: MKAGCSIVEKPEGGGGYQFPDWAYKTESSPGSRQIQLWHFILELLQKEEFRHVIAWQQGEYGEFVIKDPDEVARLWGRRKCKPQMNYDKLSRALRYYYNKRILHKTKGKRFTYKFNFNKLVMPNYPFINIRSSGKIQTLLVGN
# Summary of the method: as §1
sequence,measurement,setting,value
GCCGCA,binding signal,FLI1,"1.01 fold enrichment (6-mer frequency, TF over GST control)"
same,binding signal,ELK1,"1.03 fold enrichment (6-mer frequency, TF over GST control)"
same,binding signal,GABPA,"1.02 fold enrichment (6-mer frequency, TF over GST control)"
same,binding signal,ELF1,"1.04 fold enrichment (6-mer frequency, TF over GST control)"
same,binding signal,EHF,"1.04 fold enrichment (6-mer frequency, TF over GST control)"
same,binding signal,ELK3,"1.04 fold enrichment (6-mer frequency, TF over GST control)"
same,binding signal,FEV,"1.01 fold enrichment (6-mer frequency, TF over GST control)"
same,binding signal,ELF4,"1.04 fold enrichment (6-mer frequency, TF over GST control)"
same,binding signal,ELK4,"1.04 fold enrichment (6-mer frequency, TF over GST control)"
same,binding signal,ERF,"1.07 fold enrichment (6-mer frequency, TF over GST control)"
same,binding signal,ETV3L,"1.04 fold enrichment (6-mer frequency, TF over GST control)"
same,binding signal,ETS2,"1 fold enrichment (6-mer frequency, TF over GST control)"
same,binding signal,ETV3,"1 fold enrichment (6-mer frequency, TF over GST control)"
